# From a collection of fitness landscapes (doi:10.1016/j.celrep.2020.107928)
# Whole data set: some 81,000 sequences, median “one-hybrid fitness for binding NBS DNA” near -0.1, cut for the highest 2% near 0.36. This is one part of a sample in which the highest values are shown more often than they occur.
# B1: Caulobacter ParB omega fusion; a variant is named by its letters at X, in order, B8GW30 (parent)
# chain: MESVVVGEPGMSEGRRGLGRGLSALLGEVDAAPAQAPGEQLGGSREAPIEILQRNPDQPRRTFREEDLEDLSNSIREKGVLQPILVRPSPDTAGEYQIVAGERAWRAAQRAGLKTVPIMVRELDDLAVLEIGIIENVQRADLNVLEEALSYKVLMEKFERTQENIAQTIGKSXSHVANXMRLLXLPDEVQSYLVSGELTAXHARAIAAAADPVALAKQIIEGGLSVRETEALARKAPNLSAGKSKGGRPPRVKDTDTQALESDLSSVLGLDVSIDHRGSTGTLTITYATLEQLDDLCNRLTRGI
# Variants of: B1
# Test: one-hybrid fitness for binding NBS DNA (the Noc-binding site; scaled: cognate 1, non-cognate 0); higher = stronger binding
# Settings: with NBS DNA site
# Outline: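 On M9-minus-histidine containing 0.1 mM IPTG and 5 mM 3-AT, E. coli USO cells with a HIS3 reporter, site 19 bp from the promoter, grew 48 hours at 37°C to select Caulobacter ParB libraries randomised at four specificity codons. Plasmids from before and after were Illumina-sequenced, with three replicate libraries pooled and variants under 10 reads left out. Fitness is the log change in variant-to-wild-type read ratio, rescaled against cognate and non-cognate.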
row,Variant,one-hybrid fitness for binding NBS DNA
1,ALKD,≤ 0.2
2,SPCC,≤ 0.2
3,WADF,≤ 0.2
4,RNVM,≤ 0.2
5,SLWP,≤ 0.2
6,MHGS,≤ 0.2
7,FLKC,≤ 0.2
8,NLKN,≤ 0.2
9,QPGY,≤ 0.2
10,QCHY,0.258
11,QRGY,0.571
12,QRSY,0.477
13,QPSY,≤ 0.2
14,QCGY,0.3
15,QCSY,0.22
16,QRHY,0.553
17,QPHY,≤ 0.2
18,QRWY,0.289
19,QRYY,0.433
20,QRIY,0.271
21,KKIT,≤ 0.2
22,QYVI,≤ 0.2
23,PAGP,≤ 0.2
24,AGDQ,≤ 0.2
25,RWTS,≤ 0.2
26,MTVE,≤ 0.2

row,Variant,one-hybrid fitness for binding NBS DNA
1,MHPL,≤ 0.2
2,NLEL,≤ 0.2
3,YEAS,≤ 0.2
4,QRVY,0.344
5,QRQY,0.521
6,QCQY,0.265
7,QRKY,0.699
8,QSQY,≤ 0.2
9,NRKY,≤ 0.2
10,GKDL,≤ 0.2
11,ARSS,≤ 0.2
12,LLLY,≤ 0.2
13,CRKR,0.417
14,CRYR,≤ 0.2
15,CRVR,≤ 0.2
16,CRDR,≤ 0.2
17,CCKR,≤ 0.2
18,CRRR,0.373
19,SYHR,≤ 0.2
20,CIIR,≤ 0.2
21,QLHC,≤ 0.2
22,DTYG,≤ 0.2
23,LLQA,≤ 0.2
24,YPAF,≤ 0.2
25,QLRN,0.319
26,QLRH,0.452

row,Variant,one-hybrid fitness for binding NBS DNA
1,QLRP,≤ 0.2
2,QLYH,≤ 0.2
3,QLRS,0.586
4,QLYS,0.252
5,EPSE,≤ 0.2
6,WYYR,≤ 0.2
7,QNWS,≤ 0.2
8,TTNM,≤ 0.2
9,AGGD,≤ 0.2
10,QTFN,≤ 0.2
11,QTAH,0.401
12,QTFS,0.391
13,QTAP,≤ 0.2
14,QTAN,0.217
15,QTFK,≤ 0.2
16,QTAS,0.51
17,QTAM,0.233
18,QTAD,≤ 0.2
19,YQLR,≤ 0.2
20,LRHP,≤ 0.2
21,REPM,≤ 0.2
22,TKNF,≤ 0.2
23,SEEG,≤ 0.2
24,RKKT,0.691
25,RKVP,≤ 0.2
26,RKKG,0.227

row,Variant,one-hybrid fitness for binding NBS DNA
1,RKKQ,0.242
2,RKVT,0.512
3,RPVT,≤ 0.2
4,ILKV,≤ 0.2
5,VPFY,≤ 0.2
6,KCAR,≤ 0.2
7,DRFR,≤ 0.2
8,KRFR,0.469
9,KPAR,≤ 0.2
10,NRFR,≤ 0.2
11,KRAR,0.541
12,STSG,≤ 0.2
13,QAVV,≤ 0.2
14,QKVV,≤ 0.2
15,QLKV,0.342
16,QRVV,0.272
17,QKCV,≤ 0.2
18,QCKV,0.479
19,QRPV,≤ 0.2
20,QKKV,0.406
21,QPKV,≤ 0.2
22,QAQV,≤ 0.2
23,QAKV,0.393
24,QRKV,0.588
25,NHES,≤ 0.2
26,WMIP,≤ 0.2

row,Variant,one-hybrid fitness for binding NBS DNA
1,VPEL,≤ 0.2
2,KIDS,≤ 0.2
3,YGSP,≤ 0.2
4,QMKV,0.424
5,QSVV,≤ 0.2
6,QHVV,≤ 0.2
7,QIKV,0.267
8,QMNV,≤ 0.2
9,QHDV,≤ 0.2
10,QTKV,0.599
11,QSKV,0.398
12,QTVV,≤ 0.2
13,QMVV,≤ 0.2
14,QTIV,≤ 0.2
15,QHKV,0.44
16,TFNG,≤ 0.2
17,WQMG,≤ 0.2
18,FYPI,≤ 0.2
19,VPIG,≤ 0.2
20,DNCR,≤ 0.2
21,MCLS,≤ 0.2
22,LFAP,≤ 0.2
23,LAIW,≤ 0.2
24,QMAA,0.339
25,QSFA,≤ 0.2
26,QHAA,≤ 0.2

row,Variant,one-hybrid fitness for binding NBS DNA
1,QRFA,0.494
2,QRAA,0.617
3,QPFA,≤ 0.2
4,QVCG,≤ 0.2
5,AEFL,≤ 0.2
6,MPNG,≤ 0.2
7,KRHP,≤ 0.2
8,KRHT,0.651
9,KAET,≤ 0.2
10,KRGT,0.537
11,KCHT,≤ 0.2
12,KRST,0.573
13,KRGH,≤ 0.2
14,KPET,≤ 0.2
15,KCGT,≤ 0.2
16,KCST,≤ 0.2
17,DRST,≤ 0.2
18,KRET,0.501
19,LDCV,≤ 0.2
20,DSPG,≤ 0.2
21,EQLY,≤ 0.2
22,TMSQ,≤ 0.2
23,VICL,≤ 0.2
24,MMNR,≤ 0.2
25,KCIT,≤ 0.2
26,KRRT,0.674

row,Variant,one-hybrid fitness for binding NBS DNA
1,NRCT,≤ 0.2
2,KRPT,0.305
3,DRYT,≤ 0.2
4,KCRT,0.315
5,NRRT,≤ 0.2
6,KRIT,0.481
7,KRCD,≤ 0.2
8,KRYT,0.613
9,KCYT,≤ 0.2
10,KRCT,0.558
11,FRGT,≤ 0.2
12,HAIS,≤ 0.2
13,WVIG,≤ 0.2
14,TARF,≤ 0.2
15,LMCG,≤ 0.2
16,PVMR,≤ 0.2
17,SKSN,≤ 0.2
18,CRIR,≤ 0.2
19,HDNF,≤ 0.2
20,TALC,≤ 0.2
21,MHTW,≤ 0.2
22,KCLT,≤ 0.2
23,KRWT,0.669
24,KCQT,≤ 0.2
25,KRQT,0.513
26,NRWT,≤ 0.2

row,Variant,one-hybrid fitness for binding NBS DNA
1,KRLT,0.469
2,KPLT,≤ 0.2
3,KPWT,≤ 0.2
4,KRQP,≤ 0.2
5,ELNV,≤ 0.2
6,NLKK,≤ 0.2
7,FRPG,≤ 0.2
8,HKCG,≤ 0.2
9,PFLC,≤ 0.2
10,RHWR,0.256
11,RHHP,≤ 0.2
12,RHYR,0.387
13,RHLR,0.329
14,RHIR,≤ 0.2
15,RHQR,0.448
16,RHHR,0.447
17,RHHH,≤ 0.2
18,RHPR,≤ 0.2
19,RHRR,0.656
